Measured values reported in the supplement of paper PMC3334620.
Whole data set: some 33,000 sequences, median “E-score (-0.5 to 0.5)” near -0.016, cut for the highest 2% near 0.32. The full list was thinned out, with the highest values kept by preference.

molecular target: T1, Stp1 (UniProt B3LFK1); assay: PBM E-score (8-mer binding enrichment) (E-score (-0.5 to 0.5)); higher = stronger / more preferred TF binding; settings: protein concentration: 200 nM; construct: GST-full length
T1 sequence: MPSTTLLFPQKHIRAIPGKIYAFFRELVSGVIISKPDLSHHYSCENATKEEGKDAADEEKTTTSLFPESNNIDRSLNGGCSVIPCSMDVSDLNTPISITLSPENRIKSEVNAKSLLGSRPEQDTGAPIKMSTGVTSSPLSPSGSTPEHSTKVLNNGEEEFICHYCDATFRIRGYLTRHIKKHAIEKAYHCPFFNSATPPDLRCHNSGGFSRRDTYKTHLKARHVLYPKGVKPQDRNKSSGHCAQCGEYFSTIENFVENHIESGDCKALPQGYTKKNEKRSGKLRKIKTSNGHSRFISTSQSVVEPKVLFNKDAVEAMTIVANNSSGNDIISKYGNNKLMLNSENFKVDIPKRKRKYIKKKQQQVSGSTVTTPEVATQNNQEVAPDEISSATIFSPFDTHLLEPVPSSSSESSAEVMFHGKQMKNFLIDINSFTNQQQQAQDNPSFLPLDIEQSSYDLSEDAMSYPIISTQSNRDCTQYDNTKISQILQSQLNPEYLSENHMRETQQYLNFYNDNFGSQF
Method: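 Universal 'all 10-mer' protein binding microarrays (Agilent AMADID 015681) probed with GST-tagged S. cerevisiae TFs (full-length or DBD) made by in vitro transcription/translation (PURExpress), about 100-200 nM. Bound TF was detected with fluorescent anti-GST. Each ungapped 8-mer (which stands for itself and its reverse complement) is scored by the PBM enrichment score (E-score), a modified Wilcoxon-Mann-Whitney statistic from -0.5 to +0.5, computed with the Universal PBM Analysis Suite. Scale: above 0.35 generally sequence-specific binding.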

Sequence	PBM E-score
CGGCATGA	0.346
CAGATTGC	0.057
ATGCCGGG	-0.0642
GCGCCCTA	0.342
AGTCAAGA	-0.0455
AAGAGCCA	0.103
CGCCGTCC	0.443
AGTGCGGC	0.379
GGGCGGCA	0.356
AGAGGCGC	0.327
ACAGGGCG	0.351
ACCCCGCT	-0.174
CTACCCCA	-0.114
GGGCGTAC	-0.134
CCTAATCA	-0.0333
TCGCGGAA	-0.0668
CATTTTGG	0.114
AGGCAACG	0.0557
CATTGGAC	-0.155
ACGCGCCC	0.289
CTCCGCGC	0.227
ATTCTAAG	0.126

Sequence	PBM E-score
ATCGAGTG	0.141
GGGGCACC	0.0924
CCCGCAGA	0.06
CTGCCGTA	0.343
ACCGCGCT	0.077
AATCGATG	0.174
TCCCATCA	-0.201
ATCAGTTG	0.00725
ACCCAACT	-0.178
GCGCCGAA	0.389
AAGCGCCT	0.272
ACCGGCAA	-0.0651
AAAGGATT	-0.109
CACGCCGA	0.0798
GATTTAAC	0.148
CCCTGGTC	-0.41
CTATGCCC	-0.0982
AACGCGGA	0.0987
CGGCGTCC	0.376
CAAACGCC	0.258
ACGCACGG	0.419
ACGGTCTC	-0.041

Sequence	PBM E-score
CTATGCTA	-0.0393
CACCTATG	-0.108
AGGTAAGC	-0.118
AACGCACA	-0.0113
AAAGCAAC	0.0791
CCTTTTTC	0.104
ACGTGCCA	0.148
CGTCTTAC	-0.0611
CTGCCGCA	0.347
AGCGCCCA	-0.225
CCCGCTGA	-0.297
CCGCACAA	0.285
ACGGCAAG	0.369
GCGCGCGA	0.285
ACACGGCT	0.458
CGAACCTC	-0.0892
ACACGGGC	0.0838
ATAGCCGC	0.298
ATAAAGGA	-0.201
TGGGACAA	-0.23
CCCTATCG	-0.196
AGGACGGC	0.324

Sequence	PBM E-score
ACCGGCAT	0.0121
ACCGCGCG	0.209
TCTCGGCA	0.045
CGGGCACC	0.237
GCGGCACA	0.463
CCGCGTGC	0.329
CTTCCGTA	0.163
ACCACGGC	0.327
CCCCGTGA	-0.14
AACGCACG	0.36
CCTGCTCC	0.0227
AGTGCCGC	0.477
ACGGCGAC	0.467
ATGGCGAA	0.139
AGGCTGTA	0.0388
CGATAGAC	0.00428
AACGCGGG	0.184
TAAAGTGA	0.135
AATATCGT	0.141
ATTTCAAA	0.134
